JMJD2A Tudor: blocks the human JMJD2A Tudor domain; O75164; AlphaScreen JMJD2A-Tudor / H3K4me3 peptide binding; Potency, µM (titrated, usually from 114 µM), usual class: inhibitors; 390,000 tested, 4.4% active; AID 504339; also: nearly all actives have a fitted effect of over 50% in size
Sfp PPTase inh: inhibitors of Bacillus subtilis Sfp phosphopantetheinyl transferase | Q9F4F7 | Biochemical Sfp PPTase activity, qHTS | Potency, µM, most hits filed as inhibitors | 310,000 tested, 3.5% active;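 also: the enzyme is Sfp with the accession as filed and its product quenches rhodamine fluorescence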
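Compounds were incubated with enzyme (final 15 nM) for 15 min at room temperature before substrate addition started the reaction. Fluorescence at 525 nm excitation, 598 nm emission was recorded immediately and after 30 minutes.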
L3MBTL1 inh: L3MBTL1 (human) inhibition; Q9Y468; AlphaScreen L3MBTL1–H3K9me1 peptide binding; Potency, µM (highest dose often 57.1 µM), usual class: inhibitors; 230,000 tested, 0.66% active; also: nearly all actives have a fitted effect of over 60% in size
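Read-out is AlphaScreen signal from streptavidin donor and nickel chelate acceptor beads (10 ug/mL final each) bridging L3MBTL1 (50 nM) and biotinylated K9-monomethylated H3(1-15) peptide (75 nM), after 30 min compound exposure at room temperature.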
HP1b chromo inh: HP1-beta chromodomain-methylated histone interaction inhibition; P83916; AlphaScreen HP1-beta / biotin-H3K9me3 peptide binding; Potency, µM (top dose mostly 114 µM), most hits filed as inhibitors; 390,000 tested, 0.56% active; also: nearly all actives have a fitted effect of over 70% in size
Target sequence (P83916 whole entry, looked up): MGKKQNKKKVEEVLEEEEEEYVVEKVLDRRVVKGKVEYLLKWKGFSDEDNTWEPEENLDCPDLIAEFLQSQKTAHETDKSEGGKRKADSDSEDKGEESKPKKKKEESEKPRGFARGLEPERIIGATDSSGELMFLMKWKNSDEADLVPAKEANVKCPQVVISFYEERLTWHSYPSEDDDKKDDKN
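AlphaScreen: HP1-beta (50 nM) preformed 30 min with biotin-H3(1-18)K9me3 peptide (50 nM) in PBS pH 7.4, 0.01% Tween-20. Compound added for 30 min at RT, then streptavidin donor/nickel chelate acceptor beads (10 ug/mL) for 30 min.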
BAZ2B inh: inhibitors of human BAZ2B bromodomain | Q9UIF8 | AlphaScreen BAZ2B-H3K14Ac peptide displacement | Potency, µM (top dose mostly 114 µM), usual class: inhibitors | 360,000 tested, 4.4% active | AID 504333; also: nearly all actives have a fitted effect of over 60% in size
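AlphaScreen luminescence quantifies BAZ2B engagement of H3K14Ac peptide; the protein and biotinylated peptide are both at 50 nM final, buffer PBS pH 7.4 with 0.01% Tween-20, all steps at room temperature.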
G9a inh: inhibitors of human histone lysine methyltransferase G9a. Q96KQ7. G9a H3K9 monomethylation, AlphaScreen, 2 h. Potency, µM (doses to about 102 µM), actives largely listed as inhibitors. 350,000 tested, 8.8% active. AID 504332; also: nearly all actives have a fitted effect of over 75% in size
Target sequence (Q96KQ7 913-1193 limits assumed): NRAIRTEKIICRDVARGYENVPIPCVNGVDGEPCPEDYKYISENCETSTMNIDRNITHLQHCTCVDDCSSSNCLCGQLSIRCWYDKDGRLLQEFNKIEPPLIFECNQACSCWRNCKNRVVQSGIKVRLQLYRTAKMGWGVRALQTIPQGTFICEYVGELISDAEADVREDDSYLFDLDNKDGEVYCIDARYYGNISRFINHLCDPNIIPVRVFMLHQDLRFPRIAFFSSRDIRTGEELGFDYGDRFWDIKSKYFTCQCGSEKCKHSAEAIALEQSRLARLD
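Methyltransferase reactions run at room temperature for 2 h (20 nM enzyme, 500 nM biotin-H3K9 peptide, 20 uM SAM) after a 15 min compound preincubation; product detected by AlphaScreen beads and anti-H3K9me1 antibody.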
Hits are given with their value; . = inactive; ? = inconclusive; / = no result given; [ ] = dose if it differs, or a comment. An excerpt weighted towards active compounds, which were near 12% of everything screened. Calls follow the shape of the dose curve; as a rule, active = well fitted curve in the direction sought with a large enough effect; inconclusive = small, poorly fitted or top-dose-only effect, or another doubt; inactive = no such curve, though single readings can be large; an effect the other way counts as inactive or inconclusive.

SMILES | JMJD2A Tudor | Sfp PPTase inh | L3MBTL1 inh | HP1b chromo inh | BAZ2B inh | G9a inh
Cc1cc(S(=O)(=O)Nc2nc(CN3CCOCC3)nc3sc4c(c23)CCC4)cc(C)c1C | . | / | ? | . | ? | 45µM
O=C(OCC(=O)c1c[nH]c2ccccc12)c1ccc([N+](=O)[O-])s1 | ? | . | .[11.4 µM] | ? | ? | 45µM
COC(=O)/C(=N\Nc1ccccc1)Sc1nnc(-c2ccc(OC)cc2)n1C | ? | . | . | . | . | 5µM
O=C(O)c1cccc(Cn2c(Cl)c(/C=N/NC(=O)c3ccccc3Cl)sc2=O)c1 | . | . | . | . | . | .
CCCCCOC(=O)c1ccc(Nc2nc(C(=O)OCC)nc3ccccc23)cc1 | . | / | / | . | . | .
N#CC1=C2SCN(Cc3ccccc3)CN2C(=O)CC1c1cccs1 (stereo not drawn) | . | 1.1µM | . | . | . | 2µM
COc1ccccc1NS(=O)(=O)c1ccc(C(=O)OCC(=O)NCc2ccco2)cc1 | . | ? | ? | . | 50µM | 50µM
Cc1occc1C(=O)Nc1c(Cl)cccc1Cl | . | . | / | . | . | ?
CCc1nn(CC(=O)NC2CCN(Cc3ccccc3)CC2)c(=O)c2cc3cc(F)ccc3n12 | . | . | / | . | . | 45µM
COc1ccc(NC(=O)NC(C)c2ccccc2)cc1 (stereo not drawn) | . | . | / | . | . | .
CC1=NN(c2ccccc2)C(=O)/C1=C\c1cn(C)c2ccccc12 | 8.9µM | . | ? | 16µM | 3.5µM | 11µM
Cc1ccc2c(CN3CCN(C(=O)c4ccc(F)cc4)CC3)cc(=O)oc2c1 | . | / | / | . | . | .
O=C(COC(=O)CCc1ccc(S(=O)(=O)N2CCOCC2)cc1)NCc1ccccc1Cl | . | . | / | . | . | .
O=C(NC(=S)Nc1ccccc1[N+](=O)[O-])c1cncc(Br)c1 | . | . | . | . | . | 45µM
CC(C)(C)c1cc(CCC(=O)NNC(=S)NC(=O)c2ccccc2)cc(C(C)(C)C)c1O | ? | 56µM | . | . | . | 28µM
C/C=C\C=C/C(=O)Nc1cccc(C2=NOC3(C2)C[C@@H](C(N)=O)N(C(=O)/C=C/CC)C3)c1 (stereo partly drawn) | ? | 14.1µM | / | ? | . | ?
COc1ccc(-n2c(SCC(=O)Nc3ncc(Cl)cc3Cl)nc3ccccc32)cc1 | / | ? | . | / | . | 44.7µM
CCN(CC)C(C)C#CCC(c1ccccc1)c1ccccc1 (stereo not drawn) | / | . | / | / | . | /
Fc1ccc(Nc2ccnc(-c3ccoc3)n2)cc1 | / | ? | / | / | / | .[0.501 µM]
CN(C)S(=O)(=O)c1ccc(C(=O)NC(=O)CSc2nnnn2C)cc1 | . | / | . | . | / | /
O=C(N1CCc2ccc(S(=O)(=O)N3CCN(S(=O)(=O)c4ccc5c(c4)OCCO5)CC3)cc2C1)C(F)(F)F | . | / | / | / | / | /
CCOC(=O)C(C)Sc1nnc2cc(C)c3ccccc3n12 (stereo not drawn) | . | / | / | . | . | .
CC(C)(C)c1ccc(-c2nc(SCCOc3ccc(Cl)cc3)n3[nH]c(=O)cc3n2)cc1 | ? | / | / | . | 50µM | .
Cn1cccc1/C=N/n1c(-c2ccco2)n[nH]c1=S | 20µM | ? | ? | . | ? | /
Cc1cc(C)c(NC(=O)Cn2c(=O)n(CCC(=O)N3CCc4ccccc4C3)c(=O)c3ccccc32)c(C)c1 | . | / | / | . | ? | .
SMILES | JMJD2A Tudor | Sfp PPTase inh | L3MBTL1 inh | HP1b chromo inh | BAZ2B inh | G9a inh
c1ccc(-c2nnc3nc(N4CCCCC4)nc(N4CCCCC4)n23)cc1 | . | / | / | . | / | /
CCOc1ccc(Br)cc1C1C(C(=O)OC)=C(C)NC2=C1C(=O)c1ccccc12 (stereo not drawn) | 25µM | / | / | ? | 22µM | ?
COC(c1ccccc1)c1nc2ccccc2[nH]c1=O (stereo not drawn) | . | . | / | . | . | .[2.33 µM]
Cc1c(NC(=S)NC(=O)c2cccc(Br)c2)c(=O)n(-c2ccccc2)n1C | . | . | . | . | . | /
CCOC(=O)N1CCC(NC(=O)C2CCN(C(=O)N3CCOc4ccccc43)CC2)CC1 | 100µM | . | / | . | . | .[12.7 µM]
COc1cc(/C=N/NC(=O)c2ccoc2C)ccc1O | . | . | . | . | . | 50.1µM
Cc1ccccc1C(=O)Nc1ccc(O)c2c(=O)cc(-c3ccccc3Cl)oc12 | . | ? | / | . | . | .
CS(=O)(=O)c1ncc(Cl)c(C(=O)N2CCN(c3cccc(Cl)c3)CC2)n1 | . | / | / | . | ? | 13µM
CCCCNS(=O)(=O)c1ccc2nc(NC(=O)c3cccnc3)sc2c1 | . | / | / | . | . | .
Cc1ccc2c(c1)N(C(=O)N1CCC(C(=O)NC3CCCCCC3)CC1)CCO2 | . | / | / | . | . | .
NC(=O)CC[C@@H]1NC(=O)[C@@H]2CCCN2C(=O)c2cc([N+](=O)[O-])cc(I)c2NCCCC[C@@H](C(=O)NC(CC(=O)O)C(N)=O)NC1=O (stereo partly drawn) | . | . | . | . | . | 56.2µM
N#CCCN(C(=O)COC(=O)CNC(=O)c1cccs1)c1ccc(F)cc1 | ? | / | . | . | . | .
CC1=Nc2ccccc2NC(=O)C1Sc1nnc(C)s1 (stereo not drawn) | . | . | . | . | . | .
CCN(C(=O)COc1cccc2cccnc12)C1CCS(=O)(=O)C1 (stereo not drawn) | . | . | . | . | 50µM | ?
CCn1c(/C=C2\C(=O)N(C)c3ccccc32)nc2ccccc2c1=O | ? | . | . | . | 56µM | .
CC1O[C@@H](O[C@H]2C(Oc3cc(O)c4c(c3)OC(c3ccc(O)cc3)CC4=O)OC(CO)C(O)C2O)C(O)C(O)C1O (stereo partly drawn) | / | . | / | / | / | /
C[C@H]1Cc2c(COc3ccccc3)nc3c(c2CO1)CN(S(=O)(=O)c1ccc(C#N)cc1)CC3 | / | . | / | / | / | /
CCN(CC)c1ccc(CNC23CN4CN(CN(C4)C2)C3)cc1 | ? | . | .[11.4 µM] | . | . | 3.16µM
Cn1c(=O)c2[nH]c(N=Nc3ccc(N)cc3N)nc2n(C)c1=O | . | ? | . | . | ? | /
COc1ccc(CCNC(=O)c2cccc(S(=O)(=O)N3CCOCC3)c2)cc1OC | . | / | . | . | . | .[12.7 µM]
COc1cc(C(=O)NC(=S)Nc2ccc(NC(=O)c3ccco3)cc2)cc(OC)c1OC | . | . | . | . | . | .
O=C(NCc1ccco1)c1ccc(COc2cccc3ccccc23)cc1 | . | . | . | . | . | .
Cc1cc(C)cc(C(=O)NC(CC(N)=O)c2ccc(N3CCC(Cc4ccccc4)CC3)c([N+](=O)[O-])c2)c1 (stereo not drawn) | . | . | . | . | ? | 50.1µM
COc1ccc(/C=N/Nc2nc(NCc3ccco3)nc(Nc3ccc(OC)cc3)n2)cc1 | . | . | . | . | ? | .
CCc1nc(Nc2ccccc2)c2oc3ccccc3c2n1 | . | . | . | . | . | .
SMILES | JMJD2A Tudor | Sfp PPTase inh | L3MBTL1 inh | HP1b chromo inh | BAZ2B inh | G9a inh
O=C(Nc1cccc([N+](=O)[O-])c1)c1ccc2ccccc2c1O | . | . | . | . | . | 15.8µM
COC(=O)c1ccc(NC(=O)CSc2nncn2C)cc1 | . | . | . | . | . | .[2.33 µM]
O=C1ON=C(c2ccc(Cl)cc2)/C1=C/c1ccc(O)cc1 | . | 22µM | / | . | ? | 50µM
CC(=O)Nc1ccc(NC(=O)C(C)OC(=O)c2cccc(S(=O)(=O)N3CCCCCC3)c2)cc1 (stereo not drawn) | . | / | . | . | . | .
O=C(CSc1ncccn1)NC(=O)Nc1ccc2c(c1)OCCO2 | . | . | . | . | . | 45µM
CCc1ccccc1NC(=O)Nc1cc(C(=O)NCc2ccc(C)cc2)ccc1N1CCCC1 | . | / | / | . | . | .
Cc1ccc(Cl)c(OCCN2CCCC(C)C2)c1 (stereo not drawn) | 18µM | . | . | ? | ? | 13µM
O=C(NNC(=O)c1ccc(F)cc1)C(=O)N1CCCCC1 | 25.1µM | . | . | . | . | ?
CSc1nnc(SCC(=O)NC(=O)c2ccccc2)s1 | . | / | . | . | . | 45µM
